{"source": "PubChem BioAssay AID834", "about": "(PCMD, 2007)", "note": "About 120 (0.14%) of roughly 85,000 compounds were called active.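 Rule for the calls: active = inhibition above 20%; inactive = inhibition below 20%.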 Many of the other results were omitted from the sample, so actives are more common in it than they were."}
{"assay": "clotrimazole potentiators killing Candida biofilms, primary screen, with clotrimazole, Alamar Blue (AID 834);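 note: preformed 24 hr biofilms exposed to compound for 48 hr; 0% = biofilm without compound and 100% = blank killed by clotrimazole plus chlorhexidine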", "details": "C. albicans biofilm + clotrimazole, at 6 µM, active compounds read high"}
{"molecule": "O=C(CN1CCOCC1)Nc1ccccc1", "inhibition": "2.89% (inactive)"}
{"molecule": "CCn1c(Cc2cccs2)nnc1SCC(=O)c1ccc(C)cc1", "inhibition": "5.86% (inactive)"}
{"molecule": "COC(=O)c1ccccc1Oc1c(F)c(F)nc(N2CCOCC2)c1F", "inhibition": "8.84% (inactive)"}
{"molecule": "C=CCNC(=O)c1cc2nc(C3CC3)cc(C(F)F)n2n1", "inhibition": "3.65% (inactive)"}
{"molecule": "CC(C)(C)c1ccc(OC2=CS(=O)(=O)c3ccccc32)cc1", "inhibition": "1.17% (inactive)"}
{"molecule": "Cc1cccn2c(=O)c(/C=C(\\C#N)S(=O)(=O)c3ccc(Cl)cc3)c(N3CCC(C(N)=O)CC3)nc12", "inhibition": "45.2% (active)"}
{"molecule": "COC(=O)c1sc(=S)n(-c2ccc(Cl)cc2)c1C", "inhibition": "5.98% (inactive)"}
{"molecule": "C=C(C)CNC(=S)/N=c1\\scc(C)n1CC", "inhibition": "1.12% (inactive)"}
{"molecule": "Cc1ccc(C(c2nnnn2CS(=O)(=O)c2ccc(C)cc2)N2CCC(C(N)=O)CC2)cc1", "note": "(stereo unspecified)", "inhibition": "-1.5% (inactive)"}
{"molecule": "COCC(=O)Nc1ccc(Br)cc1", "inhibition": "5.17% (inactive)"}
{"molecule": "COc1ccc(C2C(C#N)=C(/N=C/N3CCOCC3)OC3=C2C(=O)CC(C)(C)C3)cc1OC", "note": "(stereo unspecified)", "inhibition": "13.5% (inactive)"}
{"molecule": "CCOC(=O)C(C)n1cnc2sc(C)c(C)c2c1=O", "note": "(stereo unspecified)", "inhibition": "9.63% (inactive)"}
{"molecule": "O=C(NCCSCc1ccccc1)c1ccc(Cl)c(S(=O)(=O)N2CCOCC2)c1", "inhibition": "9.31% (inactive)"}
{"molecule": "CCS(=O)(=O)Nc1ccc(C2=NN(S(=O)(=O)c3ccc(F)cc3)C(c3ccco3)C2)cc1", "note": "(stereo unspecified)", "inhibition": "2.91% (inactive)"}
{"molecule": "COC(=O)Nc1ncc(CN2CCCCC2)s1", "inhibition": "-1.41% (inactive)"}
{"molecule": "Cc1c(C=O)c2ccccn2c1C(=O)c1ccncc1", "inhibition": "-3.35% (inactive)"}
{"molecule": "Cc1cccc2nc(CSc3nc4[nH]ncc4c(=O)n3-c3cccc(Cl)c3)cc(=O)n12", "inhibition": "-2.14% (inactive)"}
{"molecule": "C=CCOC(=O)C1=C(C)NC(SCC(=O)OCC)=C(C#N)C1c1ccc(C)cc1", "note": "(stereo unspecified)", "inhibition": "3.88% (inactive)"}
{"molecule": "COc1ccccc1C(=O)N1CC2(C)CC1CC(C)(C)C2", "note": "(stereo unspecified)", "inhibition": "-0.87% (inactive)"}
{"molecule": "Cc1ccccc1-c1nnc(SCC(=O)NCc2ccc3c(c2)OCO3)n1C", "inhibition": "4.85% (inactive)"}
{"molecule": "CCc1ccc(NC(=O)CN2C(=O)CSC2=O)cc1", "inhibition": "5.49% (inactive)"}
{"molecule": "CC(=O)N(C)c1ccc(NC(=O)C(F)(F)F)cc1", "inhibition": "0.77% (inactive)"}
{"molecule": "Cc1ccc(N(Cc2ccc(C(=O)Nc3ccccc3C(=O)NCc3ccco3)cc2)S(C)(=O)=O)cc1C", "inhibition": "0.88% (inactive)"}
{"molecule": "N#CC1=C(SCc2ccc(C#N)cc2)N=C(N)C(c2nc(-c3ccccc3)cs2)C12CCCCC2", "note": "(stereo unspecified)", "inhibition": "-2.54% (inactive)"}
{"molecule": "CC(=O)Oc1ccc(NC(=O)CCC2CCCCC2)c(C(=O)O)c1", "inhibition": "4.27% (inactive)"}
{"molecule": "COC(=O)c1ccccc1NC(=O)CN(Cc1ccc(Cl)cc1)S(C)(=O)=O", "inhibition": "9.25% (inactive)"}
{"molecule": "CCC(C)NC(=O)c1cc(Cl)ccc1OC", "note": "(stereo unspecified)", "inhibition": "3.81% (inactive)"}
{"molecule": "Brc1ccc(-c2nnc(-c3ccccc3)o2)o1", "inhibition": "6.11% (inactive)"}
{"molecule": "COc1ccc(C2=NOC3(CC(=O)N(c4ccc(Cl)cc4)C3=O)C2)c(OC)c1", "note": "(stereo unspecified)", "inhibition": "8.25% (inactive)"}
{"molecule": "O=C(NCc1ccccn1)c1cc(-c2ccccc2Cl)on1", "inhibition": "-4.95% (inactive)"}
{"molecule": "CC(C)N1C(=S)SC(C)(C)C1n1oc(=O)n(-c2ccc(Cl)c(Cl)c2)c1=O", "note": "(stereo unspecified)", "inhibition": "8.09% (inactive)"}
{"molecule": "CCCOc1cc(C)c(S(=O)(=O)n2nnc3ccccc32)cc1C", "inhibition": "2.8% (inactive)"}
{"molecule": "Cc1ccc(-n2c(CNc3ccc(F)cc3)nnc2SCC(=O)N2CCOCC2)cc1", "inhibition": "3.95% (inactive)"}
{"molecule": "COc1ccccc1-c1nc(C#N)c(N2CCC(C(N)=O)CC2)o1", "inhibition": "7.17% (inactive)"}
{"molecule": "O=C(c1ccccc1Oc1ccccc1)N1CCN(c2ccc(F)cc2)CC1", "inhibition": "6.89% (inactive)"}
{"molecule": "COc1ccc(NC(=O)C2C3C=CC(C3)C2C(=O)NCc2ccccn2)c(OC)c1", "note": "(stereo unspecified)", "inhibition": "3.96% (inactive)"}
{"molecule": "CCOC(=O)c1ccc2c(c1)nc(SCC(=O)NC(C)C)n2CC", "inhibition": "-0.28% (inactive)"}
{"molecule": "COc1ccc(CN(CC(=O)NC2CCCC2)C(=O)CCC(=O)Nc2cc(C)on2)cc1", "inhibition": "-2.23% (inactive)"}
{"molecule": "CCCCNC(=O)C1(c2ccc(OC)cc2)CCOCC1", "inhibition": "3.55% (inactive)"}
{"molecule": "CC(C)(C)NC(=O)Cn1c(SCC(=O)Nc2nccs2)nc2ccccc21", "inhibition": "-3.28% (inactive)"}
{"molecule": "CC(C)OC(=O)CN1C(=O)C(=O)c2ccccc21", "inhibition": "-1.96% (inactive)"}
{"molecule": "COc1cc2c(cc1OC)C(C(C)C)=NC(C)(C)C2", "inhibition": "4.82% (inactive)"}
{"molecule": "Cc1csc(OCC(=O)Nc2ccc(C)c(C)c2)n1", "inhibition": "4.83% (inactive)"}
{"molecule": "CC1=NN(/C(=N\\c2nnc(C)s2)Nc2ccccc2)[C@H](c2ccc(C)cc2)S1", "inhibition": "4.3% (inactive)"}
{"molecule": "CC(c1ccco1)N(C(=O)COc1ccccc1[N+](=O)[O-])c1ccccn1", "note": "(stereo unspecified)", "inhibition": "7.57% (inactive)"}
{"molecule": "CCc1c(O)cc2n(c1=O)-c1ccccc1C2(C)C", "inhibition": "5.21% (inactive)"}
{"molecule": "COc1ccc(CCNc2ncnc3nc[nH]c23)cc1OC", "inhibition": "22.7% (active)"}
{"molecule": "CCn1c(CC(=O)Nc2ccc(C)cc2)nnc1SCC(=O)Nc1nc(C)cs1", "inhibition": "5.16% (inactive)"}
{"molecule": "O=C(Nc1cccc(NC(=O)c2ccco2)c1)c1cnccn1", "inhibition": "4.07% (inactive)"}
{"molecule": "CCC(=O)Nc1ccc(S(=O)(=O)NCC2CCCO2)cc1", "note": "(stereo unspecified)", "inhibition": "5.21% (inactive)"}
{"molecule": "O=C(Cc1ccccc1)Nc1c(C(=O)N2CCCCCC2)cnn1-c1ccccc1", "inhibition": "-2.24% (inactive)"}
{"molecule": "CC(C)C(=O)Nc1ccc2c(c1)oc1ccccc12", "inhibition": "9.6% (inactive)"}
{"molecule": "CCCCOc1ccc(N(CC(=O)NCC2CCCO2)C(=O)CCC(=O)Nc2cc(C)ccn2)cc1", "note": "(stereo unspecified)", "inhibition": "5.21% (inactive)"}
{"molecule": "CCOC(=O)CSc1nc2ccc(C)cc2[nH]1", "inhibition": "4.49% (inactive)"}
{"molecule": "CCS(=O)(=O)NCCc1ccc(OC)c(OC)c1", "inhibition": "-1.71% (inactive)"}
{"molecule": "O=C(c1ccc(CN2CCOCC2)cc1)N1CCN(c2ccccc2F)CC1", "inhibition": "3.38% (inactive)"}
{"molecule": "CCN1CCN(C(=O)C2(NC(=O)Nc3cccc(F)c3)CCCCC2)CC1", "inhibition": "-2.53% (inactive)"}
{"molecule": "O=C(c1cccc(F)c1)N1CCC(O)(c2cccnc2)CC1", "inhibition": "8.81% (inactive)"}
{"molecule": "O=C(NC1CCCCC1)C1CC(=O)N(CCc2ccccc2)C1", "note": "(stereo unspecified)", "inhibition": "5.26% (inactive)"}
{"molecule": "CN(C)[C@@H]1C(=O)C(C(N)=O)=C(O)[C@@]2(O)C(=O)C3=C(O)c4c(O)ccc(Cl)c4[C@@H](O)[C@H]3C[C@@H]12", "inhibition": "29.9% (active)"}
{"molecule": "Cc1ccc(/C=N/NC(=O)C2=NNC(c3ccccc3)(c3ccccc3)C2)c(O)c1", "inhibition": "2.75% (inactive)"}
